Measurements reported in PubChem BioAssay (NCI).
“And” between values parts separate entries of the source, which are not always exact repeats. Equal entries are not always repeated. The panel holds about 83,000 compounds, 20% with a hit somewhere; the sample as a whole holds those more often.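 Results are percent growth after 48 hours of single-concentration exposure. 100 means growth as in untreated cells, lower positive values show inhibition; negative values down to -100 show cell death.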 Unmarked numbers belong to inactive results. The source made the active and inactive calls. How the source made its calls: active means growth percent below 10; inactive means the rest. Starred links: 1 amine or outer side, 2 acyl side, 3 side chain; linkers in the order of their positions; H or OH if unused. Positions of bridges follow the written chain, without caps; N, C: chain ends. Non-standard residues stand in square brackets, D forms with d. Residues, ends and D or L forms follow the SMILES beside them. Chains are numbered I, II in the order given. Actinocin(9to1) = Cc1c2oc3c(C)ccc(C(=O)[*:1])c3nc-2c(C(=O)[*:2])c(N)c1=O; aThr = C[C@H](O)[C@H](N)C(=O)O; NMeV = CN[C@H](C(=O)O)C(C)C; Sar = CNCC(=O)O

Test system: SF-268 CNS
Assay: NCI-60 one-dose screen, 48 h (100 = growth as untreated, 0 = no growth, -100 = all killed)
Settings: 10 µM

| SMILES | growth |
| --- | --- |
| CN(C)CCC(=O)c1c[nH]c2ccccc12 | 115% |
| N#C/C(=C1C=C/C(=N\O)C(Cl)=C\1)c1ccccc1 | 27% |
| S=c1[nH]nc(Cc2ccccc2)c(=S)[nH]1 | 90.3% |
| Cc1cnc(/C=N\NC(N)=S)c2cccc(N)c12 | 2.26% (active) |
| CCCCCCCCCCCCCCCCCN | 113% |
| Cc1cc(NCCCN(C)C)c2ccc3c(ccc4c(NCCCN(C)C)cc(C)nc43)c2n1 | -86.1% (active) |
| COc1cc(C(C)(C)C)cc(OC)c1C(O)(c1c(OC)cc(C(C)(C)C)cc1OC)c1c(OC)cc(C(C)(C)C)cc1OC | -77% (active) |
| O=c1[nH]cc(F)c(=O)[nH]1 | 81.3% and 91.9% |
| Nc1ccc2cc(Br)c3ccccc3c2c1 | 68.9% |
| BrC/C=C/C[P+](c1ccccc1)(c1ccccc1)c1ccccc1 | 58.7% |
| O=C(/C(=C/c1ccccc1)CBr)c1ccccc1 | 84.4% |
| Cc1c2oc3c(C)ccc(C(=O)N[C@@H]4C(=O)N[C@H](C(C)C)C(=O)N5CCC[C@H]5C(=O)N(C)CC(=O)N(C)[C@@H](C(C)C)C(=O)O[C@H]4C)c3nc-2c(C(=O)N[C@@H]2C(=O)N[C@H](C(C)C)C(=O)N3CCC[C@H]3C(=O)N(C)CC(=O)N(C)[C@@H](C(C)C)C(=O)O[C@H]2C)c(N)c1=O (I: [aThr][dV]P[Sar][NMeV] / II: [aThr][dV]P[Sar][NMeV]; ester I:1-I:C, II:1-II:C; linker I:N-II:N via Actinocin(9to1)) | -9.34% (active) |
| CSc1ccc2c(c1)C(N1CCN(C)CC1)Cc1ccccc1S2 (centres undefined) | 36.7% |
| CN1CCN(c2ccc3nc(-c4ccc5nc(-c6ccc(O)cc6)[nH]c5c4)[nH]c3c2)CC1 | 82.9% |
